# Tests used:
# Test in all cases: PBM binding z-score (relative to random genomic background probes); higher = stronger binding; sequences stand for … in GC…GCGATTGACAGCGTAGAATGAAGG
# [1] = system: FXR:RXRa (NR concentration 270 nM, RXRa partner concentration 90 nM)
# Method in brief: (§1)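 Each nuclear receptor dimer, without ligand, was incubated for 1 h on custom Agilent 4×180K protein-binding microarrays. Binding was detected with antibodies against each partner (one per run), and scanned fluorescence was regression-normalized. The binding z-scores are referenced to random human genomic background probes.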
# [2] = system: LXRa:RXRa (NR concentration 270 nM, RXRa partner concentration 90 nM)
# Method in brief: as §1
# [3] = system: LXRa homodimer (NR concentration 270 nM)
# Method in brief: as §1
# [4] = system: LXRb:RXRa (NR concentration 270 nM, RXRa partner concentration 90 nM)
# Method in brief: as §1
# [5] = system: LXRb homodimer (NR concentration 270 nM)
# Method in brief: as §1
# [6] = system: PPARa:RXRa (NR concentration 270 nM, RXRa partner concentration 90 nM)
# Method in brief: as §1
# [7] = system: PPARg:RXRa (NR concentration 180 nM, RXRa partner concentration 90 nM)
# Method in brief: as §1
# [8] = system: PPARg:RXRa 270nM:90nM, anti-RXR (NR concentration 270 nM, RXRa partner concentration 90 nM)
# Method in brief: as §1
# [9] = system: PPARg:RXRa 30nM:10nM, anti-RXR (NR concentration 30 nM, RXRa partner concentration 10 nM)
# Method in brief: as §1
# [10] = system: PPARg:RXRa 90nM:30nM, anti-RXR (NR concentration 90 nM, RXRa partner concentration 30 nM)
# Method in brief: as §1
# [11] = system: PPARg:RXRa DBDmut IVT, anti-RXR (DBD mutation: RXRa K156A/R161A, NR concentration 270 nM, RXRa partner concentration 90 nM)
# Method in brief: as §1
# [12] = system: PPARg:RXRa IVT, anti-PPARg (NR concentration 270 nM, RXRa partner concentration 90 nM)
# Method in brief: as §1
# [13] = system: PPARg DBDmut:RXRa IVT, anti-PPARg (DBD mutation: PPARg1 K132A/R137A, NR concentration 270 nM, RXRa partner concentration 90 nM)
# Method in brief: as §1
# [14] = system: PPARg DBDmut IVT, anti-PPARg (DBD mutation: PPARg1 K132A/R137A, NR concentration 270 nM)
# Method in brief: as §1
# [15] = system: PPARg homodimer (NR concentration 180 nM)
# Method in brief: as §1
# [16] = system: PXR:RXRa (NR concentration 270 nM, RXRa partner concentration 90 nM)
# Method in brief: as §1
# [17] = system: PXR homodimer (NR concentration 270 nM)
# Method in brief: as §1
# [18] = system: RARa:RXR (NR concentration 270 nM, RXRa partner concentration 90 nM)
# Method in brief: as §1
# [19] = system: RARa homodimer (NR concentration 270 nM)
# Method in brief: as §1
# [20] = system: RARb:RXRa (NR concentration 270 nM, RXRa partner concentration 90 nM)
# Method in brief: as §1
Sequence,PBM binding z-score [1],PBM binding z-score [2],PBM binding z-score [3],PBM binding z-score [4],PBM binding z-score [5],PBM binding z-score [6],PBM binding z-score [7],PBM binding z-score [8],PBM binding z-score [9],PBM binding z-score [10],PBM binding z-score [11],PBM binding z-score [12],PBM binding z-score [13],PBM binding z-score [14],PBM binding z-score [15],PBM binding z-score [16],PBM binding z-score [17],PBM binding z-score [18],PBM binding z-score [19],PBM binding z-score [20]
CCTTACGGGTCACGAGGTTAGAGCACGACGAGCG,6.98,4.06,0.353,3.58,0.0179,5.8,7.39,6.87,3.49,6.11,4.55,5.59,2.76,1.38,2.96,4.32,-0.124,5.72,0.978,4.6
CGAACTAGGTCATTGACAGGACAGTTAATAGTAA,4.35,3.12,0.774,2.36,0.0885,4.66,7.39,6.51,3.39,5.59,8.43,8.43,3.82,2.93,2,1.68,0.386,2.32,0.822,3.6
ATCTCTAGGTAAGTCTCAGTTCAGTGAAGAACGC,0.588,0.489,0.754,0.383,1.26,0.246,-0.297,0.387,0.236,0.632,1.77,1.38,1.04,1.5,1.22,1.23,2.14,0.749,1.44,0.564
GTGACTGGGGCATCAGCAGGTTACCATAACTTAA,0.0842,0.236,-0.049,0.942,-0.399,1.75,1.86,1.89,0.217,0.996,4.3,4.9,0.566,0.266,0.222,0.254,0.042,0.669,-0.0196,1.09
AGAATGAGGTGACCAAAGATCAGGGAAACGCTTG,0.916,0.957,-0.26,0.478,-0.291,2.24,2.48,2.2,0.478,1.46,4.37,4.21,0.497,0.08,0.216,0.534,-0.16,0.899,-0.253,1.3
CCTTGTTGGTCAGGAGGTCACACACCGGATATGA,3.65,3.45,2.55,3.64,0.947,4.07,3.37,3.8,1.66,2.83,1.61,3.58,0.862,0.471,2.86,4.22,1.27,4.37,1.82,3.85
ATCCAAAGGTCGACGAGGTGAGTATACACCGTTT,5.35,3.7,0.198,3.13,0.235,4.5,4.29,4.16,1.4,3.03,0.48,2.51,0.787,0.209,1.99,3.05,0.52,3.62,0.92,4.07
TATACAGGGTCAAACGCCAGAGTACGAATGTCGA,7.58,6.35,3.43,5.2,3.15,6.3,7.33,6.79,3.84,5.94,2.52,4.64,3.59,3.04,3.53,4.49,0.94,5.61,0.721,4.45
CGTACTGGGCCATTCAGAGGTCATTGATCATATG,3.16,4.58,6.56,3.9,0.57,3.88,2.45,3.25,0.848,2.44,5.14,4.46,0.379,0.367,2.72,4.91,2.51,4.76,1.17,3.18
CGGACTAGGTCAAGGACAGTGAATCTCCGCACGC,2.94,1.81,-0.0937,1.01,-0.662,3.77,5.95,5.25,2.5,4.61,7.61,7.26,-0.333,-0.703,0.837,0.934,-0.0489,1.7,0.338,3.49
CCTACTAGGCCACGAAAGGTCATTGATTCAGTGA,4.02,5.66,5.5,4.32,0.558,4.84,5.77,5.3,2.35,4.43,6.91,6.28,0.693,0.0553,3.43,5.44,1.96,5.45,2.79,4.06
GTCCCAAGGTGAATAGGTCGTTGATGAGTAGGCG,0.85,0.873,-0.08,0.623,-0.403,2.26,1.19,1.4,0.109,0.815,1.17,2.18,-0.477,-0.0374,1.53,0.817,0.264,2,0.909,2.12
TGAATGAGGTTATAAGATGAGGGAACGTTGCAAA,1.51,1.28,-0.0389,1.09,0.338,2.36,1.1,1.61,1.03,1.43,1.09,1.5,0.967,0.169,0.684,0.72,-0.291,1.49,0.262,1.19
CCAGACAGGTGTAAGGTAACTCAGTCTGGTACGC,-0.0338,-0.35,-0.126,-0.421,-0.449,0.0692,0.41,0.842,-0.246,0.409,-0.423,-0.31,-0.287,-0.728,0.365,-0.318,-0.0688,-0.0779,-0.14,-0.403
TCTAGCAGGGCAGAGGGTCACTCAAGAGGTACGG,1.06,1.06,-0.469,1.04,-0.996,2.51,2.06,3.48,2.03,3.63,1.26,1.9,-0.31,-0.497,1.22,1.7,-0.546,2.42,-0.749,2.61
TAGCCTAGGTCAGAACGGGCCAGTATACGCTATA,1.13,0.618,-0.471,0.47,-0.65,1.31,0.763,0.742,-0.161,0.153,0.749,1.5,-0.735,-1.15,0.155,0.457,-0.462,0.873,-0.513,2.75
GGAACGAGGCCATTCGAGTTGATAGCATGGCGAT,0.572,0.106,-0.48,-0.483,-0.846,0.013,0.591,0.257,-0.557,-0.163,2.23,1.22,-0.239,-0.906,-0.779,1.73,0.561,-0.0585,-1.34,0.94
CGTCCAAGGTCAATGCTAGGTCAATGAAAGCATT,6.8,5.82,3.63,4.64,1.53,5.09,4.43,4.97,1.54,3.64,2.82,4.3,0.467,0.337,5.41,5.09,1.55,5.61,1.61,5.25
CCGACTGGGGCATAAGGCTACCATAAGCCAGCCC,-0.264,-0.169,-0.35,-0.67,-1.17,0.356,1.55,2.13,0.339,1.84,2.4,2.19,-1.08,-1.23,0.226,-0.731,-0.51,-0.184,0.133,0.337
GCTGCTAGGTCAACTGATGGTCAGCGAAAGCTCG,4.13,3.2,0.141,2.07,-0.112,3.84,2.73,3.35,0.723,2.31,4.56,4.1,0.329,-0.0247,1.64,1.7,-0.425,2.98,0.244,4.37
TCATACAGGTGAAGGTAACTCAGGTACGCAGTCG,1.02,2.17,0.186,1.18,0.221,1.68,1.3,2.39,3.72,3.04,3.17,2.45,0.347,1.84,1.14,0.814,0.508,1.31,0.817,1.26
GCAGAGAGGTGAAACGCAGGTAACTCAGGGTGGC,0.782,1.12,-0.671,0.662,-1.3,2.86,1.21,1.02,-0.323,-0.000796,2.17,1.97,-0.463,-1.39,-0.0516,0.34,-0.544,1.48,-0.435,1.88
TCTGCTAGGTCAGTTGGTCAGCTACCGAGCTGCC,0.866,0.506,-0.683,-0.00907,-0.0816,1.21,0.156,1.79,1.19,1.29,2.75,3.45,0.596,0.667,-0.139,0.0735,-0.891,0.438,-0.931,3.14
GGAACGAGGGCATTTGAGTTGATAGCATGGCGAT,1.31,1.6,-0.156,0.482,-0.207,1.65,0.939,0.641,-0.0141,0.257,2.97,2.01,-0.643,-0.444,0.183,4,2.08,0.869,-0.446,1.96
CGTCAAATTTCAAGGTAACGTAACAGAAAGCAGC,0.0505,-0.0464,0.101,0.163,-0.042,0.466,0.489,-0.149,0.0887,-0.0536,-0.147,0.739,1.23,0.951,0.422,0.33,-0.166,0.634,0.311,0.427
TGATATAGGTAATACAGGTGAAAGTCGGCATCTA,0.306,0.701,0.521,0.418,0.00189,2.16,2.39,2.3,1.33,2.05,4.32,4.45,1.57,1.13,1.38,0.409,0.476,0.69,0.77,0.624
TCTGATAGGTCAGTTGGTCAGCTAACGAGCTGCC,2.27,2.12,0.378,1.59,0.846,2.67,1.19,2.4,2.52,2.3,2.34,2.26,-0.134,1.25,1.43,0.816,-0.173,1.01,-0.0552,3.63
CCTACTGGGACAAAAAGGTCATTGATGCCGATAA,3.77,4.52,4.09,4.16,0.878,4.96,3.4,4.19,2.01,3.72,4,4.26,0.444,-0.273,3.86,4.85,4.14,5.36,1.97,3.94
TCTATTAGTTGATTAGGGCAAACGAAACAGCGGA,0.336,0.43,0.307,0.724,0.369,0.691,0.317,1.62,3.24,2.29,1.88,1.04,0.889,1.04,0.195,0.343,0.106,0.325,0.996,0.708
